# AmpC inh no detg: blocks E. coli AmpC beta-lactamase in detergent-free assay. AmpC nitrocefin hydrolysis, absorbance 480 nm, 0.0001% Triton. AID 485341. hit rate 0.52% among 330,000. Potency, µM (top dose mostly 57.1 µM), most hits filed as inhibitors; also: nearly all actives have a fitted effect of over 20% in size
# Target sequence (P00811 whole entry, looked up): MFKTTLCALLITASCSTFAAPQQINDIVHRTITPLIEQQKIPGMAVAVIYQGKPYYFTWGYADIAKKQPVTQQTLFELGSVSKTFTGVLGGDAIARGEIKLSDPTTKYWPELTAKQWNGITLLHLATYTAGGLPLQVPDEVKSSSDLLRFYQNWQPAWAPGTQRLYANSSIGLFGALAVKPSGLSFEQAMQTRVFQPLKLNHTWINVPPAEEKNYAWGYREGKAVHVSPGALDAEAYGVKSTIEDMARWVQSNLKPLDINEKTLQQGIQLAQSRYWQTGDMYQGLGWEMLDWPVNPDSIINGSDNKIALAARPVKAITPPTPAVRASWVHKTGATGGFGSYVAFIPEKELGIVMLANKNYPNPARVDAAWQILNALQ
#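 20 mM phosphate pH 7.0 + 0.01% (detergent screen) or 0.0001% Triton X-100; 5.3 nM AmpC reagent; cpd preinc 15 min RT; nitrocefin (800 uM stock) to start; A480 q20 s × 4 min; Activity was normalised to no-enzyme and no-compound control wells.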
# RE007 growth inh: less growth of the S. pombe RE007 Vpr strain | S. pombe RE007 Vpr strain, BacTiter-Glo ATP luminescence, 24 h | Potency, µM (doses to about 92.2 µM), hits mostly inhibitors | hit rate 0.21% among 360,000; active = well fitted falling curve with a large enough effect; inconclusive = small, poorly fitted or top-dose-only effect; inactive = no such curve, though single readings can be large or run the other way; also: nearly all actives have a fitted effect of over 50% in size
#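 Fission yeast strain RE007, carrying one chromosomally integrated HIV-1 vpr copy, was seeded at OD 0.01 in PMG+AL medium with 23 nL pinned compound. After 24 h at 30 °C and 99% humidity, viability was read by BacTiter-Glo luminescence.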
# Giardia FBPA inh: inhibitors of Giardia lamblia fructose-1,6-bisphosphate aldolase | A8B2U2 | purified Giardia FBPA | Potency, µM (highest dose often 59.6 µM), hits mostly inhibitors | hit rate 0.71% among 290,000 | AID 2451; also: nearly all actives have a fitted effect of over 55% in size
#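 Giardia FBPA (40 nM reagent) was preincubated 10 min at RT with compound (up to 57.5 uM final), then substrate plus GAPDH/TPI/NAD/arsenate coupling system with diaphorase/resazurin was added; resorufin fluorescence (525/598 nm) was read after 20 min.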
# AmpC inh detg: blocks E. coli AmpC beta-lactamase in detergent assay; P00811; Potency, µM (series often up to 114 µM), actives largely listed as inhibitors; AmpC hydrolysis of nitrocefin, absorbance 480 nm, 0.01% Triton; hit rate 0.041% among 370,000; AID 485294; also: nearly all actives have a fitted effect of over 25% in size
#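 20 mM phosphate pH 7.0 + 0.01% (detergent screen) or 0.0001% Triton X-100; 5.3 nM AmpC reagent; cpd preinc 15 min RT; nitrocefin (800 uM stock) to start; A480 q20 s × 4 min; Activity was normalised to no-enzyme and no-compound control wells.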
# Sm TGR block: inhibitors of Schistosoma mansoni thioredoxin glutathione reductase; hit rate 3% among 360,000; purified TGR, DTNB reduction, TNB absorbance 405 nm; Potency, µM (titrated, usually from 114 µM), most hits filed as inhibitors; also: nearly all actives have a fitted effect of over 60% in size
#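 Kinetic colorimetric format: TGR-catalysed, NADPH-driven DTNB reduction monitored via TNB absorbance. Enzyme dispensed at 20 nM; compound exposure 15 min at room temperature before reaction start.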
# A number is an active result; - = inactive; ? = inconclusive; . = not tested or not shown; ! = not confirmed by another sample; [ ] = dose if it differs, or a comment. Hits are enriched below; roughly 3.4% of the tested compounds scored in any of these assays. Unless noted, calls follow the shape of the dose curve; as a rule, active = well fitted curve in the direction sought with a large enough effect; inconclusive = small, poorly fitted or top-dose-only effect, or another doubt; inactive = no such curve, though single readings can be large; an effect the other way counts as inactive or inconclusive.
SMILES,AmpC inh no detg,RE007 growth inh,Giardia FBPA inh,AmpC inh detg,Sm TGR block
O=C1NN=C(CSc2n[nH]c(=S)s2)CS1,-,-,-,-,39.8µM
C=CC(=O)Oc1ccc(N2Cc3ccccc3C2=O)cc1,.,7.94µM,.,.,.
CC(=O)OCC(NC(=O)C(C)NC(=O)OC(C)(C)C)C1OC(n2cc(C)c(=O)[nH]c2=O)C(OC(C)=O)C1OC(C)=O (centres undefined),.,.,-,.,.
O=C1CCC(=O)N1CC(=O)N1CCCc2ccccc21,-,-,-,?,-
COCCCNC(=O)c1ccc(CSCc2ccc(C)cc2)o1,-,-,-,-,39.8µM
Cc1nc2nc(N)nn2c(C)c1C/C=C/c1ccccc1,-,-,-,?,15.8µM
CC(C)n1c(SCC(=O)Nc2nncs2)nnc1C1CC1,-,-,.,-,?
CCOC(=O)Cc1c(C)nc(N)[nH]c1=O,-,-,-,-,-
Cc1ccc(N2CN(S(=O)(=O)c3cccc([N+](=O)[O-])c3)c3nc4ccccc4nc32)cc1,-,-,.,-,44.7µM
O=C(Nc1cccnc1)c1ccc(Br)c(S(=O)(=O)N2CCCC2)c1,-,-,.,-,-
CS(=O)(=O)c1ccc(C2=C(CNC(=O)c3cccnc3)[C@H]3CC[C@@H](C2)N3Cc2ccco2)cc1,.,-,.,.,.
O=C(NCCc1csc(-c2ccc(C(F)(F)F)cc2)n1)c1ccccc1Cl,.,.,.,-,-
Cc1ccc2oc3c(c(=O)c2c1)C(c1ccc(F)cc1)N(CCCN1CCOCC1)C3=O (centres undefined),-,.,-,-,32µM
O=C(Cc1ccc(S(=O)(=O)N2CCOCC2)s1)NCC(=O)Nc1ccccc1Br,-,-,.,-,56.2µM
Cc1cc(C(=O)NCC(=O)OCC(=O)N(C2CCCCC2)C2CCCCC2)ccc1[N+](=O)[O-],-,-,-,-,-
CCc1ccccc1NC(=O)CN(c1ccc(OC)cc1)S(=O)(=O)c1c(C)n[nH]c1C,.,.,.,-,-
O=C(COC(=O)CNC(=O)c1ccccc1)NCCc1ccccc1,-,-,-,-,-
CC1CCCCN1S(=O)(=O)c1cccc2cccnc12 (centres undefined),-,-,-,-,-
COCC(=O)N1CCC(Oc2ccc(C(=O)N3C[C@@H](C)O[C@@H](C)C3)cc2)CC1,-,-,.,-,40µM
CCNC1=C(Cl)C(=O)c2ccccc2C1=O,-,16µM,?,-,-
CCN(CC)c1ccc(/C=C/C(=O)C2C(=O)C=C(C)OC2=O)cc1 (centres undefined),-,-,-,-,8.9µM
COc1ccc(C(=O)/C=C/c2ccc(OC)c(COc3ccc(F)cc3)c2)cc1,-,-,-,-,-
Cc1ccc(-c2cc(C(=O)N3CCOCC3)c3ccccc3n2)o1,-,-,.,.,.
Cc1nn(-c2ccc(F)cc2)c(-n2cccc2)c1C(=O)N1CCN(c2ccccc2F)CC1,.,.,.,-,-
CC1Cc2cc(/C=C3/SC(=S)NC3=O)ccc2O1 (centres undefined),-,-,-,-,-
SMILES,AmpC inh no detg,RE007 growth inh,Giardia FBPA inh,AmpC inh detg,Sm TGR block
O=C(COc1cc(F)ccc1[N+](=O)[O-])Nc1ccc(N2CCOCC2)cc1,-,-,-,-,45µM
CCOc1ccc(-n2c(Cc3cc(=O)[nH]c(=O)[nH]3)nnc2SCC(N)=O)cc1,-,-,-,-,-
COCCN=C1N[C@@H](c2ccccc2)C(C(=O)OC)=C(C)N1Cc1ccccc1,-,-,-,?,22.4µM!
COC(=O)C1=C(C)N(Cc2ccco2)C(=O)N[C@H]1c1ccccc1,-,.,-,-,20µM
Nc1nonc1C(=O)NCCN=Cc1cc(Cc2ccccc2)cc(Br)c1O,-,16µM,-,-,-
CCCCOc1ccccc1NC(=O)C=C(C)C,-,-,-,-,-
CCCCC/S(CC1CC1(Cl)Cl)=N\S(=O)(=O)c1ccc(C)cc1 (centres undefined),-,-,-,?,-
O=C(NC(=S)Nc1ccc2c(c1)OCCO2)c1ccc(F)cc1Cl,-,-,-,79µM,?
Oc1ccc(CNc2ccccc2)c2cccnc12,-,-,?,?,0.251µM
COC(=O)c1c(Cl)c(Cl)c(C(=O)OC)c(Cl)c1Cl,.,.,-,.,.

# Compound activity from PubChem.
